Measurements: the supplement of paper PMC10849652
The full data set covers some 8,800 targets. This sample favours those with a hit. About 0.5% of all pairs of compound and target were hits.

compound: CCCS(=O)(=O)Nc1ccc(F)c(C(=O)c2c[nH]c3ncc(-c4ccc(Cl)cc4)cc23)c1F [vemurafenib]; assay: log2 fold change, soluble protein after heating vs DMSO (PISA); higher = thermal stabilisation; K562 lysate, 10 uM; active = over 0.2 and 3.5 SD of the protein, either way, in both replicates (recomputed)
How it was run: (§1)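 Thermal stability, expressed as log-two fold change relative to solvent controls, is given from duplicates. Crude K562 extract in PBS pH 7.4 with 1 mM MgCl2, at 1 mg/mL protein, was treated with 10 μM compound for 30 min and heated in aliquots for 3 min across 48°C-58°C. After pooling, adjustment to 0.5% NP-40 at 4°C and centrifugation at 21,000xg for 90 min, supernatant protein was measured by TMTpro 16plex LC-MS/MS with channel sums equalised.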

Sequence of UniProt Q14145 (Q14145 whole entry, looked up): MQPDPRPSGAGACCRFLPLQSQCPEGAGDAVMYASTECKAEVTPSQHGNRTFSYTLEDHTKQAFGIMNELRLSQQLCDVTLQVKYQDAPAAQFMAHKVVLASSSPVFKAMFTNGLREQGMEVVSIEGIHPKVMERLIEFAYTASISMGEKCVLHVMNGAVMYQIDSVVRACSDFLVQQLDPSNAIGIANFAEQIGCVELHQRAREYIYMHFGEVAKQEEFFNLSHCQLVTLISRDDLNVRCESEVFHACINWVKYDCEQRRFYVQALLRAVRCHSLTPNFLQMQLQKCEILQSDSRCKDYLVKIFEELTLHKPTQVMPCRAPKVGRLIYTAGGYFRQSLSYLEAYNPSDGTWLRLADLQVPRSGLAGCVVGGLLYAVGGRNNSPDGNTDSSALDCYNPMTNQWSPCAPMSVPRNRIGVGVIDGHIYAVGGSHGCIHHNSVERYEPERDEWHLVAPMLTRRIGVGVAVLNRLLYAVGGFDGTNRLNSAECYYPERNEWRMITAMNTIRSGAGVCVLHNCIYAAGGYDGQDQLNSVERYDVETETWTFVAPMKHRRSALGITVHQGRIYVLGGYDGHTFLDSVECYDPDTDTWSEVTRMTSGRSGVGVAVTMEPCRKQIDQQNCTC
Sequence of UniProt Q8NC54 (Q8NC54 whole entry, looked up): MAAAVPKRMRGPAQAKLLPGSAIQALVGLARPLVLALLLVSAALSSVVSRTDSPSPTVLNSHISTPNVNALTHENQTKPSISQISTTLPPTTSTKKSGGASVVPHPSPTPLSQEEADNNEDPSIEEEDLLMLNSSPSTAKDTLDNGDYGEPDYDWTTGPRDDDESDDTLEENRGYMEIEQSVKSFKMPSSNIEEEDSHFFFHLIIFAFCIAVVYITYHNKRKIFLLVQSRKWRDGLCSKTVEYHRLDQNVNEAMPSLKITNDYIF
Sequence of UniProt Q9NWZ3 (Q9NWZ3 whole entry, looked up): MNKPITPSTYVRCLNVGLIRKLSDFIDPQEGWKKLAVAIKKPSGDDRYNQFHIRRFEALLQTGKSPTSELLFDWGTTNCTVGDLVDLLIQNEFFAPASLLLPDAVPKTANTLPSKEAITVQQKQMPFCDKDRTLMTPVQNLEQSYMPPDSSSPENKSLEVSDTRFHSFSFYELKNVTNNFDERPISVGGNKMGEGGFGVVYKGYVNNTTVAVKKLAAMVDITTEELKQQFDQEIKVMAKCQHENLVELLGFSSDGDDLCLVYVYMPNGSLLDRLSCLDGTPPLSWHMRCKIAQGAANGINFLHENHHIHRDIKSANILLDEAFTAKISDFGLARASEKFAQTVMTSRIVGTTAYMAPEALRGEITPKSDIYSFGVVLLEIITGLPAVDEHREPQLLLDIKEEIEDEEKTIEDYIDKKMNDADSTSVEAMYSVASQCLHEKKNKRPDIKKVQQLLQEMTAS
Sequence of UniProt Q3T8J9 (Q3T8J9 whole entry, looked up): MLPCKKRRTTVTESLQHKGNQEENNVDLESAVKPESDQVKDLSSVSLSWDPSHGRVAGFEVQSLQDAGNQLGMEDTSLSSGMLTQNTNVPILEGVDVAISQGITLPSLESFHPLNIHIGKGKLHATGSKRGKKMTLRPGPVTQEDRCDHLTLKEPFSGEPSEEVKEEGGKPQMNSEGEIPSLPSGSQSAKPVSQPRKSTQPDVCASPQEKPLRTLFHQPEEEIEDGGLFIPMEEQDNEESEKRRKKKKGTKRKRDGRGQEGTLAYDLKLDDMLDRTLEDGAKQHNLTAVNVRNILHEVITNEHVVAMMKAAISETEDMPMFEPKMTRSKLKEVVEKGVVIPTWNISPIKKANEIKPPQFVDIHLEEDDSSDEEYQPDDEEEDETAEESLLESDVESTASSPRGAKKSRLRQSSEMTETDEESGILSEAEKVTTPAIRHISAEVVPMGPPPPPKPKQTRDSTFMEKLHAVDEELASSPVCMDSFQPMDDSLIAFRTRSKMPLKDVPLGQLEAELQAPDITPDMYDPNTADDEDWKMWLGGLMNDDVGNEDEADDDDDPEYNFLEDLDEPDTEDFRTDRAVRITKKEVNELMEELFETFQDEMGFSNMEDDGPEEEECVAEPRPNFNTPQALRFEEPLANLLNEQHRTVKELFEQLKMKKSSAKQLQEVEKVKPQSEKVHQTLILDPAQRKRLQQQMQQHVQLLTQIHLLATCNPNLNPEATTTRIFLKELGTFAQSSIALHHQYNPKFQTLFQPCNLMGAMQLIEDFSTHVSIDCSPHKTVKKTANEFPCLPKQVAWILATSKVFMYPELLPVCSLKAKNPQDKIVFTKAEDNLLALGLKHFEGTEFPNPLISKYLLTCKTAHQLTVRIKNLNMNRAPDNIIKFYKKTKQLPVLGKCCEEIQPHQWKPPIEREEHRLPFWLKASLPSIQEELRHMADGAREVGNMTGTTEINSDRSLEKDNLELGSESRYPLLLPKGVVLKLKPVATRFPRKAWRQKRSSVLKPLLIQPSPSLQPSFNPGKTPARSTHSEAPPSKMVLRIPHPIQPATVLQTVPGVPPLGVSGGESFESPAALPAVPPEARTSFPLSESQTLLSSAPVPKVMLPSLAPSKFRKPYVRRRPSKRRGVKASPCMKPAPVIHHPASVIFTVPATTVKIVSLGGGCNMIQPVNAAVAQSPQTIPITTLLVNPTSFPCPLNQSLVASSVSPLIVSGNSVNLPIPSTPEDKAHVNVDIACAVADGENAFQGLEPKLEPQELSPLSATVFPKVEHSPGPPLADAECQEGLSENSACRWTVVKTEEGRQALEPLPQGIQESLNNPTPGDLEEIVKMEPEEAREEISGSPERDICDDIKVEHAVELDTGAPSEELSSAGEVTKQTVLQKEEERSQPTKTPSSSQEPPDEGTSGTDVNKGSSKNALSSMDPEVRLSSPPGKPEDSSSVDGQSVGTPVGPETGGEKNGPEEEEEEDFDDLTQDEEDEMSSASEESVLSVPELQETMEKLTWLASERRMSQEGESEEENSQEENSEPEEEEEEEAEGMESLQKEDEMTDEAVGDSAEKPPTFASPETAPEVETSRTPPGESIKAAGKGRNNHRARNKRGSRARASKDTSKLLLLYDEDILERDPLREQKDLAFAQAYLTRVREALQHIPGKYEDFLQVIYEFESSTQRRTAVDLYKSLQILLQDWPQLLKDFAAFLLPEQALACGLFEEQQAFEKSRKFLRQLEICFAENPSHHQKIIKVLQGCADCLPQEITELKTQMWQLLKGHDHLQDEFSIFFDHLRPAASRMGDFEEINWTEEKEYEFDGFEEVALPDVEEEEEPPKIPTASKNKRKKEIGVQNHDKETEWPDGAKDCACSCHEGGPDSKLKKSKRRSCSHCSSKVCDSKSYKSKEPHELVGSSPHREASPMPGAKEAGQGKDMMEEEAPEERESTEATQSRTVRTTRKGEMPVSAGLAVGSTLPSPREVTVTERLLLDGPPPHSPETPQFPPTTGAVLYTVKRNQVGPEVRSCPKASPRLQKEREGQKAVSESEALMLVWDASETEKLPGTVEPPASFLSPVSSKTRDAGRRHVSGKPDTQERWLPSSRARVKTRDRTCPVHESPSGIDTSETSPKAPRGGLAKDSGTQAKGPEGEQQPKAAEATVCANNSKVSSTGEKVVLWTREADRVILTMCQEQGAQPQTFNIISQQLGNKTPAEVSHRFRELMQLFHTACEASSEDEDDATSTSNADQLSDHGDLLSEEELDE
Sequence of UniProt P11142 (P11142 whole entry, looked up): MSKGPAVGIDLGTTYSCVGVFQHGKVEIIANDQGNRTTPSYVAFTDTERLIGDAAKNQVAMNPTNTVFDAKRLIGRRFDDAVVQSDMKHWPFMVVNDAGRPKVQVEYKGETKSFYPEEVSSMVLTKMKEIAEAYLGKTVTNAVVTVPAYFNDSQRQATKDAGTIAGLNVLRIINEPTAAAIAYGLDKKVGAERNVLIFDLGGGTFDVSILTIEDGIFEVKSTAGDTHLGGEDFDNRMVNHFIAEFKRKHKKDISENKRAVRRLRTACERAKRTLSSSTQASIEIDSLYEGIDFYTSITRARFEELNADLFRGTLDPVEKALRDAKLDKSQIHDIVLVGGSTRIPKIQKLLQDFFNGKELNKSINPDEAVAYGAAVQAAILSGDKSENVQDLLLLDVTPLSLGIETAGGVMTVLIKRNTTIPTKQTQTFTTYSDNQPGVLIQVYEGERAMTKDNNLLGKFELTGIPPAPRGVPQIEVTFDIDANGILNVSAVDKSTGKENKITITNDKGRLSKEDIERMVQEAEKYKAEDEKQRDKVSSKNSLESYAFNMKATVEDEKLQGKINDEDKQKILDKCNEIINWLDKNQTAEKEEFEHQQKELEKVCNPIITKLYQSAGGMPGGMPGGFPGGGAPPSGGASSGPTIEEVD
Sequence of UniProt Q96AB3 (Q96AB3 whole entry, looked up): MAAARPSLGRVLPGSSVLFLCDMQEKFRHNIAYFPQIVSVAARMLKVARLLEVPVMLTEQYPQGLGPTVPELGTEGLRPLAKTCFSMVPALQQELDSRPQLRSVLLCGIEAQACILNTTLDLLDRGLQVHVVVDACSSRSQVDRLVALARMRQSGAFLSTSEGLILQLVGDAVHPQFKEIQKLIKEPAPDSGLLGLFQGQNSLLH
Sequence of UniProt Q8NEC7 (Q8NEC7 whole entry, looked up): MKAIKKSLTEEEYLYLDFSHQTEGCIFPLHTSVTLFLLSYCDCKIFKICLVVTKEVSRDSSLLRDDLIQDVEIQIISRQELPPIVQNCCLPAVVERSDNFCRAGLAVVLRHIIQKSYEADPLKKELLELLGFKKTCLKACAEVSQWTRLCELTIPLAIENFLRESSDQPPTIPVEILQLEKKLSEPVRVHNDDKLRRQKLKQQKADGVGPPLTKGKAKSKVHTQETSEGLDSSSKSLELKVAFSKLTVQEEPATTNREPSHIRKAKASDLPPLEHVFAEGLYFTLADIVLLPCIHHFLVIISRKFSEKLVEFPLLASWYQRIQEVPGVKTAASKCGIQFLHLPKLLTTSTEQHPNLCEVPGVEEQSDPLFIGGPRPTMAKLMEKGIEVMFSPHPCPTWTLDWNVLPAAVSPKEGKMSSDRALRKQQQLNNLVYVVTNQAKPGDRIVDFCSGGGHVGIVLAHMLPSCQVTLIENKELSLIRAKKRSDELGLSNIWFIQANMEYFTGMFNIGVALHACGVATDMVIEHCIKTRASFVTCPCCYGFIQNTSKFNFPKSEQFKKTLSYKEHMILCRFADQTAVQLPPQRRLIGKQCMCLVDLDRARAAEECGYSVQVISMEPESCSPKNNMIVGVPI

log2 fold change, inactive:
GTF2H4 (UniProt Q92759) -0.047
GSTZ1 (UniProt G3V4T6) -0.013
HDAC2 (UniProt Q92769) -0.025
HEATR6 (UniProt Q6AI08) 0.052
H4C1 (UniProt P62805) -0.013
HECTD3 (UniProt Q5T447) -0.046
KCT2 (UniProt Q8NC54) 0.046
GPX4 (UniProt P36969) -0.003
IARS2 (UniProt Q9NSE4) -0.007
GTF2H1 (UniProt P32780) 0.013
GSTM4 (UniProt Q03013) 0.055
IMPACT (UniProt Q9P2X3) 0.158
IGF2BP2 (UniProt Q9Y6M1) 0.05
GON4L (UniProt Q3T8J9) 0
HK1 isoform 2 (UniProt P19367) 0.009
GTF2I (UniProt P78347) -0.004
KEAP1 (UniProt Q14145) 0.014
ISOC2 (UniProt Q96AB3) 0.048
HSD17B10 (UniProt Q99714) 0.017
IRAK4 (UniProt Q9NWZ3) -0.028
IMMT (UniProt Q16891) -0.016
IARS (UniProt P41252) 0.004
IMPDH2 (UniProt P12268) 0.015
GNE isoform 2 (UniProt Q9Y223) 0.024
GTPBP2 (UniProt Q9BX10) 0.005
HSPB1 (UniProt P04792) -0.001
INTS1 (UniProt Q8N201) 0.042
HSPA8 (UniProt P11142) -0.024
HAUS3 (UniProt Q68CZ6) 0.012
GRB10 (UniProt Q13322) 0.001
HARS (UniProt P12081) -0.024
GMIP (UniProt Q9P107) 0.041
HK2 (UniProt P52789) 0.046
IRAK1 (UniProt P51617) 0.086
GSTCD (UniProt Q8NEC7) 0.028
HDAC3 (UniProt O15379) 0.035

compound: CCCS(=O)(=O)Nc1ccc(F)c(C(=O)c2c[nH]c3ncc(Cl)cc23)c1F; assay: as above
How it was run: as §1

log2 fold change, inactive:
GTF2H4 (UniProt Q92759) 0.007
GSTZ1 (UniProt G3V4T6) -0.024
HDAC2 (UniProt Q92769) 0.035
HEATR6 (UniProt Q6AI08) 0.031
H4C1 (UniProt P62805) 0.087
HECTD3 (UniProt Q5T447) 0.007
KCT2 (UniProt Q8NC54) 0.023
GPX4 (UniProt P36969) 0.025
IARS2 (UniProt Q9NSE4) -0.005
GTF2H1 (UniProt P32780) 0.014
GSTM4 (UniProt Q03013) 0.034
IMPACT (UniProt Q9P2X3) -0.117
IGF2BP2 (UniProt Q9Y6M1) 0.026
GON4L (UniProt Q3T8J9) 0.054
HK1 isoform 2 (UniProt P19367) 0.003
GTF2I (UniProt P78347) 0.031
KEAP1 (UniProt Q14145) 0
ISOC2 (UniProt Q96AB3) 0.033
HSD17B10 (UniProt Q99714) -0.016
IRAK4 (UniProt Q9NWZ3) -0.005
IMMT (UniProt Q16891) -0.006
IARS (UniProt P41252) 0.011
IMPDH2 (UniProt P12268) 0.009
GNE isoform 2 (UniProt Q9Y223) 0.027
GTPBP2 (UniProt Q9BX10) 0.005
HSPB1 (UniProt P04792) -0.003
INTS1 (UniProt Q8N201) -0.096
HSPA8 (UniProt P11142) 0.003
HAUS3 (UniProt Q68CZ6) 0.024
GRB10 (UniProt Q13322) 0.051
HARS (UniProt P12081) -0.02
GMIP (UniProt Q9P107) 0.048
HK2 (UniProt P52789) 0.006
IRAK1 (UniProt P51617) -0.033
GSTCD (UniProt Q8NEC7) 0.057
HDAC3 (UniProt O15379) 0.026
